In PubChem BioAssay (EPA / NIEHS):
Several values for one entry are separate records, joined by “and”; a condition that tells them apart may be missing. Equal values may be shown once. A structure can be active in one record and inactive in another. Activity calls are given as the source filed them. Rule for the calls: active = hit-call score of the fitted dose curve at least 0.9, where 1 is the maximum; inactive = score below 0.9.

How the values were obtained:
Conditions in all cases: primary human HUVEC with PBMC; actives raise or lower the signal
[1] = read-out: Interleukin-1 alpha (IL1a), IL1A (gene 3552); test: BSK_LPS_IL1a: BioMAP Diversity Plus: LPS Assay for Interleukin-1 alpha (IL1a) Biomarker Activity (AID 2283080)
Method in brief: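 ELISA read-out of IL-1 alpha from a human primary vascular co-culture (endothelium plus PBMC) under LPS, sampled 24 hours post-dosing. Activity was fitted in both directions relative to DMSO controls.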

[2] = read-out: Monocyte Chemoattractant Protein-1 (MCP1), CCL2 (gene 6347); test: BSK_LPS_MCP1: BioMAP Diversity Plus: LPS Assay for Monocyte Chemoattractant Protein-1 (MCP1) Biomarker Activity (AID 2283081);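 for AC50: secreted MCP-1 protein quantified by ELISA in culture supernatant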
Method in brief: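 Human endothelial–PBMC co-cultures were dosed with chemical, then LPS-driven MCP-1 levels were quantified by ELISA at 24 h. Activity in either direction was fitted versus DMSO negative control.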

[3] = BSK_LPS_PGE2: BioMAP Diversity Plus: LPS Assay for Prostaglandin E2 (PGE2) Biomarker Activity (AID 2283082);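 for AC50: secreted prostaglandin E2 measured by ELISA in LPS-stimulated co-culture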
Method in brief: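 HUVEC plus PBMC co-culture stimulated with LPS; secreted PGE2 quantified by ELISA 24 h after chemical dosing. Activity fitted bidirectionally against DMSO as negative control and baseline; parallel SRB total-protein staining served as cytotoxicity check.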

[4] = read-out: Macrophage colony-stimulating factor (MCSF), CSF1 (gene 1435); test: BSK_LPS_MCSF: BioMAP Diversity Plus: LPS Assay for Macrophage colony-stimulating factor (MCSF) Biomarker Activity (AID 2283083)
Method in brief: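 ELISA readout of M-CSF after 24 h compound exposure in a human endothelial/PBMC co-culture. Activity, in either direction, is fitted relative to DMSO vehicle.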

[5] = read-out: Tissue Factor, F3 (gene 2152); test: BSK_LPS_TissueFactor: BioMAP Diversity Plus: LPS Assay for Tissue Factor Biomarker Activity (AID 2283084)
Method in brief: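 ELISA signal for cell-surface Tissue Factor (CD142) was read 24 h after compound dosing of an LPS-stimulated human endothelial–PBMC primary co-culture. Gain or loss of signal was scored relative to DMSO.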

[6] = read-out: Tumor necrosis factor (Homo sapiens) (UniProt P01375); test: BSK_LPS_TNFa: BioMAP Diversity Plus: LPS Assay for Tumour Necrosis Factor alpha (TNFa) Biomarker Activity (AID 2283085);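 for AC50: TNFa protein level quantified by ELISA in the co-culture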
Method in brief: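 Human umbilical vein endothelial cells co-cultured with PBMC were exposed to test chemical and TNFa measured by ELISA 24 h after dosing. Bidirectional curve fitting was done relative to DMSO as negative control and baseline.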

[7] = read-out: Vascular cell adhesion molecule 1 (VCAM1), VCAM1 (gene 7412); test: BSK_LPS_VCAM1: BioMAP Diversity Plus: LPS Assay for Vascular cell adhesion molecule 1 (VCAM1) Biomarker Activity (AID 2283086)
Method in brief: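 Human umbilical vein endothelial cells co-cultured with peripheral blood mononuclear cells under LPS stimulation were exposed to test chemical for 24 h. VCAM-1 levels were then measured by ELISA, with bidirectional curve fitting relative to DMSO as negative control and baseline.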

CD38, CD38 (gene 952) = test: BSK_SAg_CD38: BioMAP Diversity Plus: SAg Assay for CD38 Biomarker Activity (AID 2283087)
Method in brief: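 Fluorescence ELISA of cell-surface CD38 served as the read-out, with either increase or decrease fitted against DMSO controls. Cells were a human umbilical vein endothelium plus PBMC co-culture under SEB/TSST-1 stimulation, measured 24 h after dosing.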

CD40, CD40 (gene 958) = test: BSK_SAg_CD40: BioMAP Diversity Plus: SAg Assay for CD40 Biomarker Activity (AID 2283088)
Method in brief: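 Compounds were dosed onto a human primary endothelial–PBMC co-culture, and after 24 h CD40 was quantified by ELISA using a fluorescence signal. Activity in either direction was fitted relative to DMSO.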

CD69, CD69 (gene 969) = test: BSK_SAg_CD69: BioMAP Diversity Plus: SAg Assay for CD69 Biomarker Activity (AID 2283089);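 for AC50: cell surface CD69 protein quantified by ELISA with fluorescence detection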
Method in brief: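 Endothelial/PBMC co-culture; chemical added; 24 h incubation; CD69 ELISA with fluorescence detection; bidirectional fit vs DMSO.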

Measured: AC50

Sequence of Tumor necrosis factor (Homo sapiens) (P01375 whole entry, looked up): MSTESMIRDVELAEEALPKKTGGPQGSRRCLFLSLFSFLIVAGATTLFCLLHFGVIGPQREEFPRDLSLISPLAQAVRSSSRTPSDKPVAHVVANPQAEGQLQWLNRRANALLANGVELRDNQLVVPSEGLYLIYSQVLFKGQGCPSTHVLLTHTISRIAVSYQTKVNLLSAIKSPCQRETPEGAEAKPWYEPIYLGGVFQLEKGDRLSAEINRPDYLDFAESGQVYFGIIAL

OCCCC(F)(F)C(F)(F)C(F)(F)C(F)(F)C(F)(F)C(F)(F)C(F)(F)C(F)(F)F
active: [1] 30 µM and 6.25 µM | [2] 29.9 µM and 44.8 µM | [4] 44.2 µM and 22.5 µM | [5] 39.3 µM and 23.2 µM | [6] 29.7 µM and 19.9 µM | [7] 41.4 µM and 23.6 µM | CD38, CD38 (gene 952) 44.8 µM and 26 µM | CD40, CD40 (gene 958) 43.8 µM and 45.5 µM | CD69, CD69 (gene 969) 45.5 µM and 46.7 µM
inactive: [3]

COC(F)(C(F)F)C(F)(F)F (centres undefined)
inactive: all assays above

CNS(=O)(=O)C(F)(F)C(F)(F)C(F)(F)C(F)(F)C(F)(F)C(F)(F)C(F)(F)C(F)(F)F
active: [1] 5.38 µM
inactive: [1] | [2] | [3] | [4] | [5] | [6] | [7] | CD38, CD38 (gene 952) | CD40, CD40 (gene 958) | CD69, CD69 (gene 969)

OCC(F)(F)C(F)(F)C(F)(F)C(F)(F)C(F)(F)C(F)(F)C(F)(F)C(F)(F)CO
active: [6] 0.399 µM | CD69, CD69 (gene 969) 5.61 µM
inactive: [1] | [2] | [3] | [4] | [5] | [6] | [7] | CD38, CD38 (gene 952) | CD40, CD40 (gene 958) | CD69, CD69 (gene 969)

O=C(O)C(F)(F)C(F)(F)C(F)(F)C(=O)O
inactive: all assays above

CC(C)CCCC(C)CCO (centres undefined)
inactive: all assays above

C=C(C)C(=O)OCC(F)(F)C(F)(F)C(F)(F)C(F)F
active: [4] 0.646 µM
inactive: [1] | [2] | [3] | [4] | [5] | [6] | [7] | CD38, CD38 (gene 952) | CD40, CD40 (gene 958) | CD69, CD69 (gene 969)

C=CC(=O)OCC(F)(F)C(F)(F)C(F)(F)C(F)(F)C(F)(F)C(F)(F)C(F)(F)C(F)F
active: [3] 13.9 µM | CD40, CD40 (gene 958) 18.1 µM
inactive: [1] | [2] | [3] | [4] | [5] | [6] | [7] | CD38, CD38 (gene 952) | CD40, CD40 (gene 958) | CD69, CD69 (gene 969)

O=C(O)C(F)(F)C(F)(F)C(F)(F)OC(F)(C(F)(F)F)C(F)(F)F
inactive: all assays above

O=S(=O)(O)CCC(F)(F)C(F)(F)C(F)(F)C(F)(F)C(F)(F)C(F)(F)C(F)(F)C(F)(F)F
active: [1] 47.3 µM and 44.8 µM | [3] 30 µM and 40.9 µM | [4] 51.4 µM | [6] 47.1 µM | [7] 5.95 µM | CD38, CD38 (gene 952) 15.6 µM
inactive: [2] | [4] | [5] | [6] | [7] | CD38, CD38 (gene 952) | CD40, CD40 (gene 958) | CD69, CD69 (gene 969)

FC(F)(F)C(F)(F)C(F)(F)CC1CO1 (centres undefined)
inactive: all assays above

CCN=C1C=CC(=C(c2ccc(N(CC)CC)cc2)c2ccc(N(CC)CC)cc2)c2ccccc21
active: [1] 2.54 µM and 1.43 µM | [2] 261 nM and 1.13 µM | [3] 3.95 µM and 2.66 µM | [4] 1.72 µM and 1.53 µM | [5] 1.6 µM and 1.55 µM | [6] 501 nM and 519 nM | [7] 1.42 µM and 1.55 µM | CD38, CD38 (gene 952) 713 nM and 470 nM | CD40, CD40 (gene 958) 1.69 µM and 1.51 µM | CD69, CD69 (gene 969) 1.34 µM and 765 nM

CCN(CC)c1ccc(C=O)cc1
inactive: all assays above

O=C(O)C(F)(F)C(F)(F)C(F)(F)C(F)(F)C(F)(F)C(F)(F)C(F)F
inactive: all assays above

Cc1cc(O)c(C(C)(C)C)cc1C(C)(C)C
active: [1] 5.31 µM | [2] 9.04 µM | [4] 5.29 µM | [5] 5.3 µM | [6] 9.79 µM | [7] 5.9 µM | CD38, CD38 (gene 952) 10.1 µM | CD40, CD40 (gene 958) 5.09 µM | CD69, CD69 (gene 969) 5.18 µM
inactive: [3]

NC(=O)C(F)(F)C(F)(F)C(F)(F)C(F)(F)C(N)=O
active: [4] 0.393 µM
inactive: [1] | [2] | [3] | [4] | [5] | [6] | [7] | CD38, CD38 (gene 952) | CD40, CD40 (gene 958) | CD69, CD69 (gene 969)

CCN(CCO)S(=O)(=O)C(F)(F)C(F)(F)C(F)(F)C(F)(F)C(F)(F)C(F)(F)C(F)(F)C(F)(F)F
active: [1] 23.7 µM and 5.83 µM | [2] 21.8 µM | [4] 7.7 µM | [5] 10.8 µM and 15 µM | [7] 30 µM and 35.9 µM | CD38, CD38 (gene 952) 35.9 µM and 29.9 µM | CD40, CD40 (gene 958) 22.8 µM and 46 µM | CD69, CD69 (gene 969) 9.85 µM
inactive: [2] | [3] | [4] | [6] | CD69, CD69 (gene 969)

OC(O)C(F)(F)C(F)(F)F
inactive: all assays above

NC(=O)C(F)(F)C(F)(F)C(F)(F)F
inactive: all assays above

Nc1cc([N+](=O)[O-])cc(Cl)c1O
inactive: all assays above

OCCCCC(F)(F)C(F)(F)C(F)(F)C(F)(F)F
inactive: all assays above

O=C(O)C(F)(F)OC(F)(F)C(F)(F)OC(F)(F)C(F)(F)OC(F)(F)F
inactive: all assays above

NS(=O)(=O)C(F)(F)C(F)(F)C(F)(F)C(F)(F)C(F)(F)C(F)(F)F
inactive: [1] | [2] | [4] | [5] | [6] | CD38, CD38 (gene 952)
active: [2] 30 µM | [3] 10.7 µM and 13.8 µM | [7] 5.95 µM and 46.8 µM | CD38, CD38 (gene 952) 43.9 µM | CD40, CD40 (gene 958) 26.3 µM and 30 µM | CD69, CD69 (gene 969) 28.6 µM and 32.5 µM

C[Si](Cl)(Cl)CCC(F)(F)C(F)(F)C(F)(F)C(F)(F)C(F)(F)C(F)(F)F
inactive: all assays above

OCC(F)(F)C(F)(F)C(F)(F)CO
inactive: all assays above

FC(F)(F)C(F)(F)C(F)(F)C(F)(F)C(F)(F)C(F)(F)CC[Si](Cl)(Cl)Cl
inactive: [1] | [2] | [3] | [4] | [5] | [6] | [7] | CD38, CD38 (gene 952) | CD40, CD40 (gene 958) | CD69, CD69 (gene 969)
active: [2] 0.219 µM

CCOC(=O)CC(=O)C(F)(F)C(F)(F)F
inactive: all assays above

CC1=CC2C3C=CC(C3)C2C1C (centres undefined)
active: [6] 31.3 µM
inactive: all other assays above

O=S(=O)(O)CCC(F)(F)C(F)(F)C(F)(F)C(F)(F)F
inactive: all assays above

C=CC(=O)OCCC(F)(F)C(F)(F)C(F)(F)C(F)(F)F
active: [5] 30 µM | [7] 32.7 µM and 15.7 µM | CD38, CD38 (gene 952) 47.8 µM and 30 µM | CD40, CD40 (gene 958) 30 µM | CD69, CD69 (gene 969) 28 µM and 30.9 µM
inactive: [1] | [2] | [3] | [4] | [5] | [6]

OCC(F)(F)C(F)(F)C(F)(F)C(F)(F)C(F)(F)C(F)(F)CO
active: [6] 1.9 µM
inactive: [1] | [2] | [3] | [4] | [5] | [6] | [7] | CD38, CD38 (gene 952) | CD40, CD40 (gene 958) | CD69, CD69 (gene 969)
